# TRHR PAM = allosteric enhancers of human TRH receptor; P34981; TRHR cells, fluo-8 calcium fluorescence, EC20 TRH enhancement; enhancement, % at 2 µM; actives 0.66% (n = 360,000); AID 493056; in the data active = enhancement above about 30%; note: 0% is about no effect
# Target sequence (P34981 whole entry, looked up): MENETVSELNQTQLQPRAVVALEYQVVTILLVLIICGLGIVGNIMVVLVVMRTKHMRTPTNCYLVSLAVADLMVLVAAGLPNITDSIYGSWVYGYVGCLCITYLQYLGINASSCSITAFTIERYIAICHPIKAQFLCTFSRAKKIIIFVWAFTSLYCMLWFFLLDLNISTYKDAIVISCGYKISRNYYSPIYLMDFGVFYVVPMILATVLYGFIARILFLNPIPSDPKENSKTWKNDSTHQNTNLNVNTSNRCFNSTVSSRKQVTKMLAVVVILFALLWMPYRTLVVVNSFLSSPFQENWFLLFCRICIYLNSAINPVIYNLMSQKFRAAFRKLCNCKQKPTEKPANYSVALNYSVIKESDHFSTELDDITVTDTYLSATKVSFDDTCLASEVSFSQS
#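 Enhancer read-out: after compound pinning and an initial kinetic agonist-mode read, an EC20 of TRH (10 nM final) was injected and fluo-8 calcium signal (Ex 480/Em 530) followed at 1 s/cycle for 100 cycles in TRHR-expressing cells.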
# D1 potentiator = potentiators of human D1 dopamine receptor. HEK293 TREx D1 cells, calcium flux, dopamine EC20 potentiation. P21728. actives 0.036% (n = 360,000). AID 504651. potentiation, % at 10 µM; in the data active = potentiation above about 30%; note: 0% is about no effect
# D1 antag = blocks dopamine activation of the human D1 receptor | HEK293 TREx D1 cells, calcium flux, dopamine EC80; stronger effect = lower value | activity change, negative = inhibition, % at 10 µM | AID 504652 | P21728 | actives 3.2% (n = 360,000); in the data active = activity change below about -30%; note: % is set by controls: 0 for no effect and ±100 for the full control effect
#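 Tetracycline-induced HEK293 Trex D1 cells, force-coupled to calcium, dye-loaded; compounds added and read 180 s, then EC80 dopamine added and calcium flux tracked kinetically another 180 s.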
# D1 agonist = human D1 receptor agonism; P21728; HEK293 T-REx D1 cells, calcium flux, agonist mode; activation, % at 2 µM; actives 1% (n = 360,000); AID 504660; note: 0% is about no effect
#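 Tetracycline-induced HEK293 TREx D1 cells, force-coupled to calcium signalling, were dye-loaded with a no-wash calcium kit. Compound was pin-added after a 10 s baseline. Fluorescence was read kinetically at 1 cycle/s for 180 s, with calcium rises flagged as agonism.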
# TRHR agonist = activates the human TRH receptor; TRHR cells, calcium flux fluo-8, FDSS agonist mode; activation, % at 2 µM; actives 0.18% (n = 360,000); AID 493084; note: 0% is about no effect
#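 In this calcium-flux screen, cells bearing human TRHR are dye-loaded with fluo-8, baselined for 10 cycles, then exposed to library compounds; positive kinetic calcium responses during the agonist phase mark hits, with TRH as control.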
# * marks the source's active call; other numbers are inactive results; ! = not confirmed by another sample. The list is not random: actives were taken first. Their share in the collection is about 4.6%. Cut-off read from the data, not from the text of the source, unless noted: active = activation above about 30%; inactive = the rest.
SMILES,TRHR PAM,D1 potentiator,D1 antag,D1 agonist,TRHR agonist
Cc1cc2ccccc2c(=O)n1CC(=O)NCC(=O)N1CCN(c2cccc(Cl)c2)CC1,2,2,-6,1,-1
O=C(NCC(c1ccc(F)cc1)N1CCOCC1)c1cccnc1Sc1ccccc1Cl (stereo unspecified),-10,-3,3,1,0
O=C(CSc1nnc(CNc2ccc(Cl)cc2)n1Cc1ccccc1)NCc1ccco1,-5,0,-32*,6,4
COc1cccc(OCc2nc(-c3ccc(Br)o3)no2)c1,0,0,-9,9,0
Cc1nn(CCC(=O)NCc2ccc(N(C)C)cc2)c(=O)c2nn(-c3ccccc3)c(C)c12,-3,5,-31*!,0,0
Cc1ccc(NS(=O)(=O)c2ccc(NC(=O)c3ccc(Br)o3)cc2)c(C)c1,-4,-2,-5,11,1
COc1ccc(C)cc1S(=O)(=O)N1CCOCC1,0,0,-8,0,0
CCN(CC(=O)Nc1ccc(NC(C)=O)cc1)C(=O)CCCOc1ccc(C(C)(C)C)cc1,5,7,0,32*,1
CN(C)CC/C=C1/c2cc(F)ccc2CSc2ccc(F)cc21,3,-9,-4,5,1
COc1ccc(C2CC(c3ccccc3)=NN2C(=O)COC(=O)c2cccnc2)cc1 (stereo unspecified),37*,-5,-6,4,-1
COc1ccccc1NC(=O)COC(=O)c1c[nH]c2ccccc12,-8,-2,-22,9,0
CCSC1=N/C(=C/c2ccsc2)C(=O)N1c1ccccc1,-2,-12,-72*,5,0
C/C(=N\OC(=O)c1c(-c2ccccc2Cl)noc1C)c1nccs1,14,-3,-5,1,0
Cc1ccc2nc3c(c(C(=O)OC4CCOC4=O)c2c1)CCCC3 (stereo unspecified),-4,0,11,3,0
CN(C)C(=O)NC(Nc1ccc(Cl)cc1Cl)C(Cl)(Cl)Cl (stereo unspecified),-4,-3,0,-1,-1
COc1cccc(-n2c(SCC#N)nnc2-c2cnccn2)c1,-7,3,-9,1,0
CC(C)N(Cc1nc(-c2ccccc2)no1)C(=O)CN1C(=O)c2ccccc2C1=O,2,-2,-7,1,1
COc1cccc2cc(-c3ccccc3)c(=O)oc12,2,-4,-31*,-1,-1
CCC(=O)NC1(C(F)(F)F)C(=O)Nc2c1c(=O)n(C)c(=O)n2C (stereo unspecified),-3,-8,-60*,4,1
CCOc1ccc(NS(=O)(=O)c2ccc(C(=O)NCC(c3ccco3)N(C)C)cc2)cc1 (stereo unspecified),-1,4,-13,70*,7
COc1ccc(C(=O)Oc2ccc(/C=N/NC(=O)Cc3ccc([N+](=O)[O-])cc3)cc2)cc1,1,-8,-32*,2,-1
COc1ccc(-n2c(COc3cccc4ccccc34)nnc2SCC(=O)NCc2ccco2)cc1,-5,-10,-34*,10,-1
CC1=C(C(=O)Nc2ccccc2Cl)C(c2cccc(O)c2)n2ncnc2N1 (stereo unspecified),1,-3,-24,2,0
CC(C)C(=O)NC(C)C(c1cccs1)N1CCN(c2ccccc2)CC1 (stereo unspecified),7,-5,22,-1,0
COc1ccc(C)cc1N(C(=O)c1ccc(F)cc1)c1nc2ccccc2s1,-15,-3,-3,3,2
SMILES,TRHR PAM,D1 potentiator,D1 antag,D1 agonist,TRHR agonist
Cc1[nH]n(-c2ccccc2)c(=O)c1N=Nc1ccc(C(=O)O)cc1,-4,-2,5,2,-1
CCOC(=O)c1ccc(NC(=O)Cn2ncc(Cl)c(Cl)c2=O)cc1,1,-3,-30,0,0
Cc1cc(C(=O)CSc2ccc(Cl)cc2)cc(C)c1OC(=S)N(C)C,-9,-11,-21,7,0
Cc1ccc2oc3c(c(=O)c2c1)C1(C(=O)N(C)c2ccccc21)N(CCCO)C3=O (stereo unspecified),36*,-1,-5,-1,0
CCOC(=O)[C@H]1[C@H]2COc3ccc(Cl)cc3[C@@H]2N2C(=O)c3cc(F)ccc3NC(=O)[C@@]12C,1,4,7,31*,0
COc1ccc(NC(=O)CN2CCN(c3ccccc3F)CC2)c(OC)c1,2,0,-2,3,-1
CCOC(=O)C(Cc1cc(C(C)=O)ccc1OC(C)C)C(=O)OCC,-18,-2,-34*,-1,-1
O=[N+]([O-])c1cccc(S(=O)(=O)Nc2ccc(S(=O)(=O)NCC3CCCO3)cc2)c1 (stereo unspecified),-4,1,14,3,1
CCN(Cc1ccccc1)S(=O)(=O)c1ccc(N2CCCCS2(=O)=O)cc1,-6,1,-31*,12,0
O=C(Cn1ccc2ccccc2c1=O)N1CCN(Cc2ccc3c(c2)OCO3)CC1,4,-4,-57*,-1,0
Cc1cc(=O)n2nc(N3CCCC3C(=O)NCc3ccccn3)sc2n1 (stereo unspecified),-2,1,8,2,0
Cc1ccc(NC(=O)c2ccc(S(=O)(=O)Nc3c(C)n(C)n(-c4ccccc4)c3=O)cc2)nc1,3,-4,7,4,0
COC(=O)c1c(NC(=O)CN2C(=O)C(=O)N(C(C)C)C2=O)sc(C)c1C,-2,-3,-37*,0,0
COc1ccc(C(=O)Nc2ccc(-c3nc4ccccc4s3)cc2C)cc1Cl,7,-2,4,0,1
Cc1ccc(CNc2oc(-c3ccco3)nc2C#N)cc1,-10,-7,-37*,2,2
CN(C)/C=C(/C(=O)c1ccc(Cl)cc1)n1cncn1,-1,-3,-33*,3,0
CCCN1CCc2c(sc(NC(=O)c3ccc(S(=O)(=O)N4CCN(C(=O)OCC)CC4)cc3)c2C(N)=O)C1,-4,-1,5,12,4
CCOC(=O)N1CCC(NS(=O)(=O)c2ccccc2)CC1,-1,-3,7,7,-1
Cc1ccc2occ(/C=N/NC(=O)c3ccc(Cl)cc3)c(=O)c2c1,-4,2,-9,2,0
CN(C)CCCN1c2ccccc2CCc2ccccc21,-3,-5,-41*,17,1
Cc1[nH]c2c(Br)cccc2c1[C@H]1[C@@H](CC#N)C1(C)C,32*,-4,3,5,0
COc1ccccc1-c1nnc(C2CCN(S(=O)(=O)c3ccc([N+](=O)[O-])cc3)CC2)o1,-14,-7,-3,37*,0
Cc1cc(C)n2nc(SCCC(=O)NCCc3ccccc3)nc2n1,0,-3,-1,-1,0
